# In PMC7862700, “An all-to-all approach to the identification of sequence-specific readers for epigenetic DNA modifications on cytosine”:
# Tests used:
# Assay in all cases: DAPPL (digital affinity profiling via proximity ligation, sequencing); 10 mM Tris-HCl pH 7.5, 50 mM NaCl, 1 mM DTT, 4% glycerol, room temperature, 30 min; GST-TFs on glutathione beads, 16-mer random dsDNA library, 0.1% formaldehyde crosslink after washing; high values mean tight binding
# FLI1 = molecular target: T1, FLI1 (Homo sapiens, UniProt Q01543 1-452); conditions: protein: recombinant; tags: N-terminal GST; dsDNA, one strand shown
# T1 sequence: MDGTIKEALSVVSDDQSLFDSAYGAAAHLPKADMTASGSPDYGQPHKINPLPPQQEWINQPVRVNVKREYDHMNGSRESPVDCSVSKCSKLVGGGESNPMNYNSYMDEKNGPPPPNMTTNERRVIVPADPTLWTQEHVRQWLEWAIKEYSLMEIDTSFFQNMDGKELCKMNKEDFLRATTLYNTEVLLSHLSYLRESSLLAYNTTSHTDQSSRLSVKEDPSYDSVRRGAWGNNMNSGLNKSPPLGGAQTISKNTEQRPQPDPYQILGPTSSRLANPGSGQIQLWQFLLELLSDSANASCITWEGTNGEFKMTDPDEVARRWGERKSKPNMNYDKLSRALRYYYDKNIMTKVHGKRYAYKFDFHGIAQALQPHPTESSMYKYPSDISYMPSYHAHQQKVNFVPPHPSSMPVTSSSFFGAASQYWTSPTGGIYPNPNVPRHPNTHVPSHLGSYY
# Outline: (§1)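 After expression in yeast as GST fusions, human transcription factors were bound to glutathione beads, DNA-barcoded and mixed with a tag-only sample. The pools were incubated with 200 nmole of a 16-mer random double-stranded DNA library in Tris/NaCl/DTT/glycerol buffer (30 min, room temperature), washed and crosslinked with 0.1% formaldehyde. Proximity ligation with BsaI/T4 ligase ran for 1 h at 37 °C, before PCR amplification and sequencing on an Illumina NextSeq500. Binding signal is a hexamer's read frequency for a factor divided by its frequency for the tag-only sample.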
# ELK1 = molecular target: T2, ELK1 (Homo sapiens, UniProt P19419 1-428); conditions: protein: recombinant; tags: N-terminal GST; dsDNA, one strand shown
# T2 sequence: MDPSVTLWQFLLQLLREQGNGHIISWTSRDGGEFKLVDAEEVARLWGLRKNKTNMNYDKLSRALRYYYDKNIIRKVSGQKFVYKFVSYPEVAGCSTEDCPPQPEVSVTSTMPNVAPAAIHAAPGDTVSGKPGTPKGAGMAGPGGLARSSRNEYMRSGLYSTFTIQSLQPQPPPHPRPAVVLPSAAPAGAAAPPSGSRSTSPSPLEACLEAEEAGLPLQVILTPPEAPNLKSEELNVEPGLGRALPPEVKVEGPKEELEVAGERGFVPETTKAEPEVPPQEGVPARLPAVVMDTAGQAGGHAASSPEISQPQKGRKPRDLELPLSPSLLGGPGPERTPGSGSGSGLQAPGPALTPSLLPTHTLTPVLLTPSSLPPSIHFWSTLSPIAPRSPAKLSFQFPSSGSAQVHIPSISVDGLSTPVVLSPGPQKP
# Outline: as §1
# GABPA = molecular target: T3, GABPA (Homo sapiens, UniProt Q06546 1-454); conditions: protein: recombinant; tags: N-terminal GST; dsDNA, one strand shown
# T3 sequence: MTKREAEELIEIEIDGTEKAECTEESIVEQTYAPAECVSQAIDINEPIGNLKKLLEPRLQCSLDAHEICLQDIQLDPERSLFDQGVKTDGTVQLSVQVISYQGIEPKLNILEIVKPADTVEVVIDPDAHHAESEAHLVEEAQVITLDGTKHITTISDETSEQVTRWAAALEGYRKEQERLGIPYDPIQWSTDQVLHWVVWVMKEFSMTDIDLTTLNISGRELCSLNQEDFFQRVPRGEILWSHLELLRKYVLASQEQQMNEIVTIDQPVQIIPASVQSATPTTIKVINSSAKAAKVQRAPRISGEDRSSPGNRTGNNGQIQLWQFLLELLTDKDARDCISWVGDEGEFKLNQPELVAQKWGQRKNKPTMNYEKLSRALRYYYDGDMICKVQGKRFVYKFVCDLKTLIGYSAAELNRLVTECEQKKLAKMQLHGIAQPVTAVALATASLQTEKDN
# Outline: as §1
# ERG = molecular target: T4, ERG (Homo sapiens, UniProt P11308 1-479); conditions: protein: recombinant; tags: N-terminal GST; dsDNA, one strand shown
# T4 sequence: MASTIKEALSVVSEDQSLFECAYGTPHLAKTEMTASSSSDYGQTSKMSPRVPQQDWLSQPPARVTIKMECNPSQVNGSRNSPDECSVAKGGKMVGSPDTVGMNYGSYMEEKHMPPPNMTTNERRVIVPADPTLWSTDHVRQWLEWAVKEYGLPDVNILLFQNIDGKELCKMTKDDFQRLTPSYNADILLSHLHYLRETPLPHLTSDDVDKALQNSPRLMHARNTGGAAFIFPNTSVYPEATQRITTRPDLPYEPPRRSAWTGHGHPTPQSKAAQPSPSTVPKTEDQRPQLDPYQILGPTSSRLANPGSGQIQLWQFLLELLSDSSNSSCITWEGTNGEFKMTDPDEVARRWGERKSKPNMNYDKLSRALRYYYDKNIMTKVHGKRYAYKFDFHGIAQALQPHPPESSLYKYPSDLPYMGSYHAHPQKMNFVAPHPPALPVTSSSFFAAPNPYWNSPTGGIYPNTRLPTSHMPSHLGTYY
# Outline: as §1
# ELF1 = ELF1 (Homo sapiens, UniProt P32519 1-619); conditions: protein: recombinant; tags: N-terminal GST; dsDNA, one strand shown
# Outline: as §1
# EHF = molecular target: T5, EHF (Homo sapiens, UniProt Q9NZC4 1-300); conditions: protein: recombinant; tags: N-terminal GST; dsDNA, one strand shown
# T5 sequence: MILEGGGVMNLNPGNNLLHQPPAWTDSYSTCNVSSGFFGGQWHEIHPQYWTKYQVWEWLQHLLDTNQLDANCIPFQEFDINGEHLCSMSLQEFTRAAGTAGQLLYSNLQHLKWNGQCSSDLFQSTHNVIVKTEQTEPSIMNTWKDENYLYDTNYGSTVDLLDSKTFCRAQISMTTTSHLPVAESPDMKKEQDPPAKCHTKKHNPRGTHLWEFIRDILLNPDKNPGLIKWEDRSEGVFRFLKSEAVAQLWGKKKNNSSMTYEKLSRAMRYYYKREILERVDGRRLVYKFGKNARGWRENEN
# Outline: as §1
# SPI1 = SPI1 (Homo sapiens, UniProt P17947 1-270); conditions: protein: recombinant; tags: N-terminal GST; dsDNA, one strand shown
# Outline: as §1
# SPIB = SPIB (Homo sapiens, UniProt Q01892 1-262); conditions: protein: recombinant; tags: N-terminal GST; dsDNA, one strand shown
# Outline: as §1
# ELK3 = molecular target: T6, ELK3 (Homo sapiens, UniProt P41970 1-407); conditions: protein: recombinant; tags: N-terminal GST; dsDNA, one strand shown
# T6 sequence: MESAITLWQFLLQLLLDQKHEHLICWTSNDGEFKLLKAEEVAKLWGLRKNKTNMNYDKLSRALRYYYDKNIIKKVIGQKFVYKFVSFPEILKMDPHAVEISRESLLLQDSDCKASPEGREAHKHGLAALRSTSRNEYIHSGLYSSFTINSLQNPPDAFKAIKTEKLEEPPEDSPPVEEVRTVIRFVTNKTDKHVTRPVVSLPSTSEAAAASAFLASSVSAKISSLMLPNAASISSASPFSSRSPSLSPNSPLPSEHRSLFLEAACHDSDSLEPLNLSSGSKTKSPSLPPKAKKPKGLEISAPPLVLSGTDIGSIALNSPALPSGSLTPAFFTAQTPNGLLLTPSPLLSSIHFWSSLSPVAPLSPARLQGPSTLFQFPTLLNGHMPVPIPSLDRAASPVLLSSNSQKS
# Outline: as §1
# FEV = molecular target: T7, FEV (Homo sapiens, UniProt Q99581 1-238); conditions: protein: recombinant; tags: N-terminal GST; dsDNA, one strand shown
# T7 sequence: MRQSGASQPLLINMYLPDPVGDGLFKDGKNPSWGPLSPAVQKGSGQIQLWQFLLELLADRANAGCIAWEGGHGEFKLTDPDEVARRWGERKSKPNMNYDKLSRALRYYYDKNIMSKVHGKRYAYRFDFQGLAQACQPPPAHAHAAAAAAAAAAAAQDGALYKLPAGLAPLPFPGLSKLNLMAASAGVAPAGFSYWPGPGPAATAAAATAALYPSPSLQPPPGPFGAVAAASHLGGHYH
# Outline: as §1
# ETV5 = ETV5 (Homo sapiens, UniProt P41161 1-510); conditions: protein: recombinant; tags: N-terminal GST; dsDNA, one strand shown
# Outline: as §1
# HSF1 = HSF1 (Homo sapiens, UniProt Q00613 1-529); conditions: protein: recombinant; tags: N-terminal GST; chain copies: 3; dsDNA, one strand shown
# Outline: as §1
# SPIC = molecular target: T8, SPIC (Homo sapiens, UniProt Q8N5J4 1-248); conditions: protein: recombinant; tags: N-terminal GST; dsDNA, one strand shown
# T8 sequence: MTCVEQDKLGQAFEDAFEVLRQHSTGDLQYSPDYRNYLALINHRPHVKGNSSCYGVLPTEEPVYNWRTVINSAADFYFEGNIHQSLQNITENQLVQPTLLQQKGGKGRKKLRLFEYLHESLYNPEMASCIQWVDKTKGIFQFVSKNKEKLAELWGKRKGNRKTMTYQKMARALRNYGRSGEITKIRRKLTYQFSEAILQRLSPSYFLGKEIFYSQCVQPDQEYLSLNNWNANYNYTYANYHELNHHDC
# Outline: as §1
# ELF4 = ELF4 (Homo sapiens, UniProt Q99607 1-663); conditions: protein: recombinant; tags: N-terminal GST; dsDNA, one strand shown
# Outline: as §1
# ELK4 = molecular target: T9, ELK4 (Homo sapiens, UniProt P28324-2 1-405); conditions: protein: recombinant; tags: N-terminal GST; dsDNA, one strand shown
# T9 sequence: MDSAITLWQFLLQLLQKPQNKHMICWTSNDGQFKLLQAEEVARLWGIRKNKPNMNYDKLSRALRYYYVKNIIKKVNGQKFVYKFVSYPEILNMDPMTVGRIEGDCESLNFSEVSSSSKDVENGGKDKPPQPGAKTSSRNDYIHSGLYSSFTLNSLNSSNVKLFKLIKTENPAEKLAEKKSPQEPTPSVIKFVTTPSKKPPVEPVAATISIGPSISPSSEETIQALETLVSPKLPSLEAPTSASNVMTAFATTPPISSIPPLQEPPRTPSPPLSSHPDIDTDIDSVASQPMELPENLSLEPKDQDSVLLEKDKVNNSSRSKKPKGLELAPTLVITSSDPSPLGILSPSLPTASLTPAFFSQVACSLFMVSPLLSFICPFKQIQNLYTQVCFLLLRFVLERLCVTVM
# Outline: as §1
# ETV2 = molecular target: T10, ETV2 (Homo sapiens, UniProt O00321 1-342); conditions: protein: recombinant; tags: N-terminal GST; dsDNA, one strand shown
# T10 sequence: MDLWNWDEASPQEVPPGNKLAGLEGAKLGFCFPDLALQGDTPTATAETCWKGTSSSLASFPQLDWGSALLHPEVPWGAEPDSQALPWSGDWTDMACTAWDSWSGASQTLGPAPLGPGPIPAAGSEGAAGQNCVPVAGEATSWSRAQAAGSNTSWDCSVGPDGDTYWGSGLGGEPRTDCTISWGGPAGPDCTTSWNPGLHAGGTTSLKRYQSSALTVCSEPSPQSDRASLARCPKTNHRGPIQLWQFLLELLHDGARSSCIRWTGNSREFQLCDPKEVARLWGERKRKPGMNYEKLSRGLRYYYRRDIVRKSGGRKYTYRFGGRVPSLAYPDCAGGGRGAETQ
# Outline: as §1
# ELF3 = molecular target: T11, ELF3 (Homo sapiens, UniProt P78545 1-371); conditions: protein: recombinant; tags: N-terminal GST; dsDNA, one strand shown
# T11 sequence: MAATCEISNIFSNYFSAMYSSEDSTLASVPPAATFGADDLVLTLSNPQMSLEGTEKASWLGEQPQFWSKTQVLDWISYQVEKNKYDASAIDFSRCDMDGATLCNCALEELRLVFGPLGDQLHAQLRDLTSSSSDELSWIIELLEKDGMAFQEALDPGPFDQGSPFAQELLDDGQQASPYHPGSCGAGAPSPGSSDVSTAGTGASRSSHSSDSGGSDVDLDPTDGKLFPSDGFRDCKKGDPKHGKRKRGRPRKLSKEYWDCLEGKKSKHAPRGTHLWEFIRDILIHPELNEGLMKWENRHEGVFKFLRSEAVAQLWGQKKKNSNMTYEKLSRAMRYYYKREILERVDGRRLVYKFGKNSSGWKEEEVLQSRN
# Outline: as §1
# CRX = CRX (Homo sapiens, UniProt O43186 1-299); conditions: protein: recombinant; tags: N-terminal GST; dsDNA, one strand shown
# Outline: as §1
# ETV1 = ETV1 (Homo sapiens, UniProt P50549 1-477); conditions: protein: recombinant; tags: N-terminal GST; dsDNA, one strand shown
# Outline: as §1
# Sequence of HSF1 (Q00613 whole entry): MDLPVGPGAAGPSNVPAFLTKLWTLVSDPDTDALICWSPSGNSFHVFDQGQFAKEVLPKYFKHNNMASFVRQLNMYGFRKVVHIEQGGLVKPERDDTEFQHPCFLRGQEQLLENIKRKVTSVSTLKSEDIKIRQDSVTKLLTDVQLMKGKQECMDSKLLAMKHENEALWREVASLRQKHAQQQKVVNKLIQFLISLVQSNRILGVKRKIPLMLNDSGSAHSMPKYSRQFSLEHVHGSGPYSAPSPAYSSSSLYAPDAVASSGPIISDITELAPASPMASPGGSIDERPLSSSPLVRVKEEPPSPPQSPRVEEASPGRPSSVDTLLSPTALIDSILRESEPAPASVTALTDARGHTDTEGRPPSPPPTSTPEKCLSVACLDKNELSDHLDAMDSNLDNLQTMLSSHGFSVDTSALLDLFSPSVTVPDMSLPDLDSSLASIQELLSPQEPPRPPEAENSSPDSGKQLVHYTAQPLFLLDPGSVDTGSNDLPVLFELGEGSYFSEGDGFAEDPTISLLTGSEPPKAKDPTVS
# Sequence of ETV1 (P50549 whole entry): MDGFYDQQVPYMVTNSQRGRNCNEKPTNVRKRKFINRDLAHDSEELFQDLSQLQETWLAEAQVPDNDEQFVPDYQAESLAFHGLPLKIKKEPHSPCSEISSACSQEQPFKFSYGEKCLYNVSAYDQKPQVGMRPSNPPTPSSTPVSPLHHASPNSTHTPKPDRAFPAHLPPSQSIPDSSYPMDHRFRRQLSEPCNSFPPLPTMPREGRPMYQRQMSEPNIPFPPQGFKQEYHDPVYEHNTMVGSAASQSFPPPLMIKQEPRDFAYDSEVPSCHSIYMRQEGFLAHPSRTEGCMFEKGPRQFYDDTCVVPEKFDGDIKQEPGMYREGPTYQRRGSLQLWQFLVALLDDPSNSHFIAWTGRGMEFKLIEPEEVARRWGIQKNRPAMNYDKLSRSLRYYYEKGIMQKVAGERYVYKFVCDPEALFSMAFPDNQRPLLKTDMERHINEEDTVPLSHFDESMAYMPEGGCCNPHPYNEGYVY
# Sequence of CRX (O43186 whole entry): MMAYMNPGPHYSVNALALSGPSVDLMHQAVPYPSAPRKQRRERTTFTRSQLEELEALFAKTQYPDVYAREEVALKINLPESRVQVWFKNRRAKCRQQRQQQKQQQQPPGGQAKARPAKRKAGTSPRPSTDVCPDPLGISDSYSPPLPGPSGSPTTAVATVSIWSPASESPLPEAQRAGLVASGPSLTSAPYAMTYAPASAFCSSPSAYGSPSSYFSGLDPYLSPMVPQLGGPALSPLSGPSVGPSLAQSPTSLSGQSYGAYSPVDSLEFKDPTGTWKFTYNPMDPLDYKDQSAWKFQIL
# Sequence of ETV5 (P41161 whole entry): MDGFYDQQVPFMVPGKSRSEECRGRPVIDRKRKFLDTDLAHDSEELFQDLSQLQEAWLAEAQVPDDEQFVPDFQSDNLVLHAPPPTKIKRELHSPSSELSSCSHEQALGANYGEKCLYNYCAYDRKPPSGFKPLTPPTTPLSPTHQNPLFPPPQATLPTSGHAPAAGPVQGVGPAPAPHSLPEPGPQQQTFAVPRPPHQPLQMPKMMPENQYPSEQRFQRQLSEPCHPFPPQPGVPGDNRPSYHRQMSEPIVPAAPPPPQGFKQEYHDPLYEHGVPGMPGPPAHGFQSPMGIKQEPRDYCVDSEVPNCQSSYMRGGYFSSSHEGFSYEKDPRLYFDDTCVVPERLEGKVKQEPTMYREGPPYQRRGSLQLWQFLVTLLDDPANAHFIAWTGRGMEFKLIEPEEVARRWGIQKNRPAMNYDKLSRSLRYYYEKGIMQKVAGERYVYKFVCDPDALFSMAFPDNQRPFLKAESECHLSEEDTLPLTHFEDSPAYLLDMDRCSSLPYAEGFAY
# Sequence of ELF1 (P32519 whole entry): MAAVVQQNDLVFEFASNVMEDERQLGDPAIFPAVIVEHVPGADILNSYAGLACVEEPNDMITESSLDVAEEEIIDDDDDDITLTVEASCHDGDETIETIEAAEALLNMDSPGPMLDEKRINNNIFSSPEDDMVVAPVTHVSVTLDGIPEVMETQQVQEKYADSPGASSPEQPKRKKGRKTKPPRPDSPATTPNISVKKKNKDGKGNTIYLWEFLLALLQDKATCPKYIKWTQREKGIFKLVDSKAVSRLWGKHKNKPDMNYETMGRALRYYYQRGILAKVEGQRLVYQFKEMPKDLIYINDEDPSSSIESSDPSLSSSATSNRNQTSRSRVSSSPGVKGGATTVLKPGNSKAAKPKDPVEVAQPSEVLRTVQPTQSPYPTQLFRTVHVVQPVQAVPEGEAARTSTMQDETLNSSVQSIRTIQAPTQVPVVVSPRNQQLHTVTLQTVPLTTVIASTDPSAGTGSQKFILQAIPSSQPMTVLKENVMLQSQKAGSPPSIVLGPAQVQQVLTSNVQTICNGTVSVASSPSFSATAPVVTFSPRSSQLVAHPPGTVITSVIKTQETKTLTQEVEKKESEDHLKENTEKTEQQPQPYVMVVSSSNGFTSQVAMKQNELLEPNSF
# Sequence of ELF4 (Q99607 whole entry): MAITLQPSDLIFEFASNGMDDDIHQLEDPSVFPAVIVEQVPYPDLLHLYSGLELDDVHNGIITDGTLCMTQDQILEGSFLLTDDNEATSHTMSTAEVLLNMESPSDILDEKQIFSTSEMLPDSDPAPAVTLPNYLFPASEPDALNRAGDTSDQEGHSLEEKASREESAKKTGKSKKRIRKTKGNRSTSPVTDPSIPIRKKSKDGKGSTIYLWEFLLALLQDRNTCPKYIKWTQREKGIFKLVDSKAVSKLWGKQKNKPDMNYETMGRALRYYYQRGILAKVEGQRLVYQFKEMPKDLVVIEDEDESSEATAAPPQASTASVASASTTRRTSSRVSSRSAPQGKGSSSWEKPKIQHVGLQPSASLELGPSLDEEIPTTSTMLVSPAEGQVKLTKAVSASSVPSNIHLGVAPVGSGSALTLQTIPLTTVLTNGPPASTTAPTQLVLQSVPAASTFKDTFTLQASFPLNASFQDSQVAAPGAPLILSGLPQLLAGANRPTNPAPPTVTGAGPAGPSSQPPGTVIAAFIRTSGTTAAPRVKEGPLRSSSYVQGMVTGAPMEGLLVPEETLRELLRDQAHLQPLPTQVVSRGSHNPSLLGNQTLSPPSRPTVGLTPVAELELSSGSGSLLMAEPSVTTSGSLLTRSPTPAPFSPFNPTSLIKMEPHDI
# Sequence of SPIB (Q01892 whole entry): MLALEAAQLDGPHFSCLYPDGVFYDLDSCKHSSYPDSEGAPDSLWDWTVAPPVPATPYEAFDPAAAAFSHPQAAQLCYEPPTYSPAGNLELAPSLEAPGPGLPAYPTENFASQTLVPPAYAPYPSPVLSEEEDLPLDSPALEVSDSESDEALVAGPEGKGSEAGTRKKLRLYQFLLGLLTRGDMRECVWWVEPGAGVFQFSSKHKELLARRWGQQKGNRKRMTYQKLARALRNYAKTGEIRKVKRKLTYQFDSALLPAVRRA
sequence,measurement,setting,value
CAACTA,binding signal,FLI1,"1.24 fold enrichment (6-mer frequency, TF over GST control)"
same,binding signal,ELK1,"1.31 fold enrichment (6-mer frequency, TF over GST control)"
same,binding signal,GABPA,"1.37 fold enrichment (6-mer frequency, TF over GST control)"
same,binding signal,ERG,"1.3 fold enrichment (6-mer frequency, TF over GST control)"
same,binding signal,ELF1,"1.38 fold enrichment (6-mer frequency, TF over GST control)"
same,binding signal,EHF,"1.27 fold enrichment (6-mer frequency, TF over GST control)"
same,binding signal,SPI1,"1.28 fold enrichment (6-mer frequency, TF over GST control)"
same,binding signal,SPIB,"1.24 fold enrichment (6-mer frequency, TF over GST control)"
same,binding signal,ELK3,"1.25 fold enrichment (6-mer frequency, TF over GST control)"
same,binding signal,FEV,"1.27 fold enrichment (6-mer frequency, TF over GST control)"
same,binding signal,ETV5,"1.26 fold enrichment (6-mer frequency, TF over GST control)"
same,binding signal,HSF1,"1.2 fold enrichment (6-mer frequency, TF over GST control)"
same,binding signal,SPIC,"1.22 fold enrichment (6-mer frequency, TF over GST control)"
same,binding signal,ELF4,"1.31 fold enrichment (6-mer frequency, TF over GST control)"
same,binding signal,ELK4,"1.24 fold enrichment (6-mer frequency, TF over GST control)"
same,binding signal,ETV2,"1.18 fold enrichment (6-mer frequency, TF over GST control)"
same,binding signal,ELF3,"1.32 fold enrichment (6-mer frequency, TF over GST control)"
same,binding signal,CRX,"1.24 fold enrichment (6-mer frequency, TF over GST control)"
same,binding signal,ETV1,"1.24 fold enrichment (6-mer frequency, TF over GST control)"
